Source: PubChem BioAssay (Columbia University Molecular Screening Center)
F-actin modifier: modifiers of cytoskeleton assembly; inhibition, % at 2 µM; HUVEC TNFa F-actin phalloidin imaging, high content; AID 836; 91,000 compounds, 0.18% hits;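 active = inhibition above the batch mean plus 3 SD and confirmed as a hit by visual image inspection, cut at about 30% in these data, passing the limit was not always enough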
VCAM1 TNFa inh: reduces TNF alpha induced VCAM1 expression in HUVEC; 95,000 compounds, 0.48% hits; AID 802; inhibition, % at 2 µM; HUVEC TNFa-induced VCAM-1 immunofluorescence, high-content imaging;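 active = inhibition above the batch mean plus 3 SD, with images confirmed as a hit by eye, cut at about 37% in these data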
E-sel TNF inh: blocks E-selectin expression induced by TNF alpha | HUVEC TNFa-induced E-selectin immunofluorescence, high content | inhibition, % at 2 µM | 120,000 compounds, 0.71% hits;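 active = inhibition above the batch mean plus 3 SD, and confirmed as a hit on visual image review, cut at about 43% in these data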
HUVEC tox TNFa: toxic to HUVEC cells under TNF alpha stimulation; HUVEC TNFalpha-stimulated, Hoechst cell count, imaging; cell count reduction, % at 2 µM; 93,000 compounds, 0.17% hits; AID 848;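 active = cell count reduction exceeding the screen mean by over 5 SD, scaled to untreated wells per plate, cut at about 78% in these data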;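 also: cells counted after 24 h of TNF alpha exposure following the 1 h pretreatment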
Hits are given with their value; - = inactive; . = no result given. Only some compounds are listed: those with a hit (about 1% of all), similar ones and a draw of the others.

SMILES	F-actin modifier	VCAM1 TNFa inh	E-sel TNF inh	HUVEC tox TNFa
CN1CCc2nc3ccc(F)cc3c(C(N)=O)c2C1	-	-	-	-
COc1ccc(C(=O)C2(C)N(O)C(C)C(c3cccs3)=[N+]2[O-])cc1 (stereo not drawn)	-	-	58	-
Cc1nc2sccc2c(=O)n1-c1ccccc1Cl	-	-	-	-
COCCNCCOc1ccc(C(C)(C)c2ccccc2)cc1	.	.	-	.
COc1ccccc1OP(=O)(Nc1cccnc1)Oc1ccccc1OC	.	.	-	.
CN(C)CC1CSCCC1(O)c1ccccc1Cl (stereo not drawn)	-	-	-	-
Brc1ccc(C2N3CCCN23)cc1 (stereo not drawn)	.	.	-	.
C[N+]1(CC(COCc2ccccc2)OC(=O)Cc2ccccc2)CCOCC1 (stereo not drawn)	.	.	-	.
O=C1NC(=O)N(CCC2=CCCCC2)C(=O)/C1=C\c1cccs1	.	.	-	.
O=C1C2CCCN2C(c2cccnc2)N1c1ccc(Cl)c(Cl)c1 (stereo not drawn)	-	75	-	-
O=C(Nc1nc(-c2ccccc2)c(-c2ccccc2)s1)c1ccc(S(=O)(=O)N(CCCl)CCCl)cc1	.	.	60	.
CCN1/C(=C\C=C\C2=[N+](CC)c3ccccc3C2(C)C)C(C)(C)c2ccccc21	-	88	-	-
CC(=O)OC(C)(C)/C=C/C(=O)[C@](C)(O)[C@H]1[C@H](O)C[C@@]2(C)[C@@H]3CC=C4[C@H](C[C@H](O)C(=O)C4(C)C)[C@]3(C)C(=O)C[C@]12C	.	.	60	.
CC(C)OC(=O)C1C(=O)NC2(C)CC1c1ccccc1O2 (stereo not drawn)	-	-	-	-
CCCCC12CNCC(C)(CNC1)C2=O	-	-	100	-
CC1CN(c2cc([N+](=O)[O-])ccc2Cl)CC(C)N1 (stereo not drawn)	.	.	100	.
CN(C)CC1CSCCC1(O)c1ccc(Cl)cc1 (stereo not drawn)	-	-	42	-
CCOP(=O)(OCC)C(c1ccccc1)N(C)C=O (stereo not drawn)	-	-	-	-
CN(C)CC#CCOCCOCCC#N	-	-	-	-
CC(c1ccccc1F)n1cc(C(=O)Nc2ccc3nc[nH]c3c2)nn1 (stereo not drawn)	-	-	.	80
CCN1CCN(Cc2cc(Br)cc(OC)c2O)CC1	-	-	-	-
Cn1cccc1/C=C1\C(=O)NC(=O)N(CCC2=CCCCC2)C1=O	.	.	77	.
CCOc1ccccc1N1C(=O)NC(=O)C(CCc2ccncc2)(CCc2ccncc2)C1=O	33	-	-	-
CC(Cc1ccccc1)[n+]1cc(/N=C(\[O-])Nc2ccccc2)on1 (stereo not drawn)	-	-	-	-
CCN1CCN(Cc2cc(OC)c(OC)cc2[N+](=O)[O-])CC1	-	-	100	-
CCc1ccc(N2C(=O)NC(=O)/C(=C/c3cccn3CCOc3ccc(C(C)CC)cc3)C2=O)cc1 (stereo not drawn)	.	.	80	.
CCN1CCC(O)(c2ccccc2)C(C(=O)c2ccccc2)C1 (stereo not drawn)	-	-	-	-
CC(N)Cc1c[nH]c2ccc(Cl)cc12 (stereo not drawn)	-	39	-	-
O=C(NCC(c1cccnc1)N1CCN(c2ccc(F)cc2)CC1)Oc1ccccc1 (stereo not drawn)	-	-	-	-
CN1C(=O)/C(=C/c2cccn2-c2ccc3ccccc3c2)C(=O)NC1=S	-	-	79	-
